Assay outcomes: PubChem, National Center for Advancing Translational Sciences (NCATS)
CtBP-E1A inh: CtBP/E1A binding inhibition; AlphaScreen GST-E1A/His-CtBP binding, 1536-well; active compounds read low; 340,000 tested, 0.49% active; activity change, % (test concentration not listed); in the data active = activity change below about -65%; inconclusive = mostly about -30% to -63%; note: % is set by controls: 0 for no effect and ±100 for the full control effect
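Steps: dispense buffer (Tris pH 8.0, NaCl 300 mM, TCEP 1 mM, BSA, Tween 20); add 5X protein mix (GST-E1A, His-CtBP, 125 nM each); pin 23 nL compound; 2 h at 37 °C, dark; add 5X beads (50 ug/mL); 1 h; read.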
Six1-Eya2 blk: inhibitors of human Six1/Eya2 interaction; 360,000 tested, 0.56% active; Q15475+O00167; AID 651725; activity change, % (test concentration not listed); AlphaScreen GST-Six1/His-Eya2 binding, biochemical; active compounds read low; in the data active = activity change below about -65%; inconclusive = mostly about -30% to -63%; note: % is set by controls: 0 for no effect and ±100 for the full control effect
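Compounds are tested against tagged Six1 and Eya2 proteins bridged by glutathione donor and nickel acceptor beads; after a one-hour incubation at 37 °C without light, AlphaScreen emission is recorded.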
CBFb RUNX1 block: inhibitors of human CBF-beta and RUNX1 interaction | Q01196+Q13951 | AlphaScreen CBFb-His/RUNX1-biotin binding, biochemical | Potency, µM (doses to about 59.8 µM), without a hit: at the highest dose activity, negative = inhibition, usual class: inhibitors | 230,000 tested, under 10 active | AID 1477; note: % of control where 0% means no effect
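AlphaScreen binding: CBFb-His and RUNX1-biotin (30 nM each) preincubated 20 min, compound added for 15 min, then nickel and streptavidin beads for 90 min, all at room temperature. Disruption of the interaction by any mechanism counts as activity.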
RORg inh: ROR gamma (mouse) transcription inhibition | P51450 | Drosophila S2 Gal4-RORgamma UAS-luciferase reporter, 20 h | Potency, µM (series often up to 53.6 µM), without a hit: at the highest dose activity change, negative = inhibition, hits mostly inhibitors | 310,000 tested, 5.4% active | AID 2551; note: potency is the fitted concentration of half-maximal effect; % is set by controls: 0 for no effect and ±100 for the full control effect; nearly all actives have a fitted effect of over 60% in size
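Luminescence from a UAS-regulated Photinus luciferase reporter in stably transfected Drosophila Schneider cells is measured; decreased signal marks ROR gamma inhibition. Fusion expression is induced by 700 uM copper sulfate for 20 hr.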
VP16 counter: Gal4-VP16 reporter inhibition counter-screen; Drosophila S2 Gal4-VP16 UAS-luciferase, luminescence, 20 h; Potency, µM (doses to about 53.6 µM), inactives show top-dose activity, negative = inhibition, usual class: inhibitors; 310,000 tested, 3.5% active;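 note: Gal4-VP16 expression switched on by copper sulfate through the metallothionein promoter; potency is the fitted concentration of half-maximal effect; % is set by controls: 0 for no effect and ±100 for the full control effect; nearly all actives have a fitted effect of over 50% in size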
MBNL1 CUG block: blocks human MBNL1 binding to CUG repeat RNA; Q9NR56; 280,000 tested, 0.036% active; Potency, µM (top dose mostly 57.5 µM), without a hit: at the highest dose activity change, negative = inhibition, usual class: inhibitors; TR-FRET MBNL1-His/biotin-(CUG)12 binding, 665/545 ratio; AID 2675; active = well fitted inhibition curve with a large enough effect in the signal ratio, with a control signal flat, not every such curve was filed as active; inconclusive = small, poorly fitted or top-dose-only effect, or effect the other way, or a change in a side signal; inactive = no such curve, though single readings can be large or run the other way; the % refers to the signal ratio; note: potency is the fitted concentration of half-maximal effect; % is set by controls: 0 for no effect and ±100 for the full control effect
Target sequence (Q9NR56 whole entry, looked up): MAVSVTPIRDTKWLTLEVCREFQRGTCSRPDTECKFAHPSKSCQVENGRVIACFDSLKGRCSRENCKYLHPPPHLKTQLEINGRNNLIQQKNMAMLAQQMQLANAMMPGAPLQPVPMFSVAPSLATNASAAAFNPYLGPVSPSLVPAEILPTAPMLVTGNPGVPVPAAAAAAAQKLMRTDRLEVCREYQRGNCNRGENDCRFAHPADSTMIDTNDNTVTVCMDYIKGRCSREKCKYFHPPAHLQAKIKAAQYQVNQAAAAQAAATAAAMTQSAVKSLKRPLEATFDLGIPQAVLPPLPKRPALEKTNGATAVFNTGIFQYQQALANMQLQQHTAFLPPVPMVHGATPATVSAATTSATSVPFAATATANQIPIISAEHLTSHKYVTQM
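MBNL1-His + Biotin-(CUG)12, cpd titration 92 nM–58 uM; Tb anti-His Ab 0.055 ng/ul, SA-XL665 5 nM (final); 60 min RT; ratiometric 665/545 nm, Ex 340 nm; normalized to buffer and full-complex controls.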
* = called active by the depositor; ? = inconclusive; / = not tested or not shown; ! = not active in a repeat; [ ] = another dose, or the depositor's remark. Only some compounds are listed: those with a hit (about 5.5% of all), similar ones and a draw of the others. Unless noted, calls come from the whole dose curve; as a rule, active = well fitted curve in the direction sought with a large enough effect; inconclusive = small, poorly fitted or top-dose-only effect, or another doubt; inactive = no such curve, though single readings can be large; an effect the other way counts as inactive or inconclusive.

SMILES	CtBP-E1A inh	Six1-Eya2 blk	CBFb RUNX1 block	RORg inh	VP16 counter	MBNL1 CUG block
CC(=O)[C@H]1[C@@H]2C(=O)N(c3cccc(Cl)c3)C(=O)[C@@H]2[C@H]2c3ccccc3C=CN21	4	15	2%	-25%	0%	?
Cc1cc(NCCN2CCOCC2)n2ncc(-c3ccccc3)c2n1	2	-5	6%	3.5µM*	10µM*	-1%
N#Cc1cccc(NC(=O)N2CC[C@@]3(CCCN(C(=O)c4cccc(F)c4)C3)C2)c1	/	/	/	-4%	-4%	/
Cc1nn(-c2ccccc2)c(N2CCCC2)c1/C=N/NC(=S)Nc1ccccc1C(F)(F)F	-12	-18	-20%	1.4µM*	1µM*	/
COc1ccc2nc(NNC(=O)C3COc4ccccc4O3)sc2c1 (configuration not stated)	-4	-2	4%	2.8µM*	?	-19%
Oc1csc(Cc2nc(-c3ccc(-c4ccccc4)cc3)cs2)n1	0	0	-9%	?	-3%	1%
COc1cccc(-c2n[nH]c(=S)n2Cc2ccco2)c1	-18	-8	-2%	16µM*	?	11%
C[C@]12CCC(O)CC1=CCC1C2CC[C@]2(C)/C(=N\NC(N)=S)CCC12 (some centres not stated)	-7	-12	/	13µM*	-12%	-16%
CCCCCCCCN1C(=O)[C@H](CC(=O)NCCCCc2ccccc2)C[C@@]2(C(=O)OC)CCCCC=C12	6	0	/	/	/	/
Cc1nn(C)cc1CN(C)Cc1ccc(OCC(O)CN2CCCCC2)cc1 (configuration not stated)	-7	5	2%	2%	4%	14%
CCOc1ccc(Br)cc1S(=O)(=O)NC1CCCC1	2	9	/	/	/	/
C[C@H]1CN([C@@H](C)CO)C(=O)CCCn2nncc2CO[C@@H]1CN(C)Cc1ccc(Cl)c(Cl)c1	4	-1	/	/	/	/
Cc1cc2n(n1)SC(Nc1ccc(F)c(Cl)c1)N2 (configuration not stated)	-18	-12	-5%	0.63µM*	1.1µM*	2%
O=C(NC(=S)NCC1CCCO1)c1ccccc1F (configuration not stated)	/	-10	8%	?	2%	-7%
CCSc1nnc(NC(=O)CSc2nccn2-c2cccc(C)c2)s1	1	-4	-18%	11µM*	?	-10%
CCOc1cc(C2C(C#N)=C(N)OC(C)=C2C(C)=O)c(Br)c(Br)c1OC(C)C (configuration not stated)	-7	-7	-5%	?	13µM*	0%
O=C(Nc1nccs1)c1ccc([N+](=O)[O-])cc1Cl	/	3	/	11µM*	?	?
Cc1ccc(-c2noc(CSc3ccccc3)n2)cc1	71	73	?	?	2µM*	-2%
COc1ccc(/C=C/C(=O)NC(=S)NNC(=O)c2cccnc2)cc1	1	?	?	-3%[10 µM]	-43%	/
O=c1[nH]c(=S)[nH]c2c1C(c1ccc(F)cc1)OC(CCC(F)(F)F)C2 (configuration not stated)	5	1	/	/	/	/
O=C(N/N=C/c1cc(Br)cs1)c1ccccc1[N+](=O)[O-]	3	7	-5%	5.6µM*	7.9µM*	?
Oc1cc2c(cc1O)C1c3ccc(O)c(O)c3OCC1(O)C2 (configuration not stated)	?	-17	-1%	?	13µM*!	-17%
CS(=O)(=O)Nc1ccccc1C(=O)NCCSc1ccc(Cl)cc1	-1	2	/	331%	10%	-1%
COc1ccc(CN(C)C(=S)Nc2ccc(OC(F)F)cc2)cc1	12	-10	-2%	?	?	-13%
O=C(/C=C\c1ccccc1)NCC(=O)N/N=C/c1ccc(O)cc1O	-97*	-75*	/	-39%	-13%	?
SMILES	CtBP-E1A inh	Six1-Eya2 blk	CBFb RUNX1 block	RORg inh	VP16 counter	MBNL1 CUG block
CCc1cc2c(=O)n(-c3ccccc3)c(SCC(N)=O)nc2s1	-12	0	/	?	7%	62%
O=C(CN1C(=O)c2ccccc2S1(=O)=O)NCc1ccccc1Cl	1	2	2%	26%	1%	-5%
O=C1/C(=C/c2cccs2)NC(=S)N1C1CC1	0	0	-19%	7.1µM*	?	8%[11.5 µM]
Cc1cccc(NC(=S)Nc2ccc(Oc3ccccc3)cc2)n1	1	-7	-2%	9%	?	-10%
CNc1ccc(Br)cc1C(O)c1ccccc1 (configuration not stated)	5	-1	9%	13µM*	?	0%
Cc1ccc(C#N)c(SCc2nnc(-c3ccc(Cl)cc3)o2)n1	2	13	-4%	3.5µM*	?	?
O=C(CNC(=O)c1nc[nH]c1C(=O)NCc1ccccc1)OCc1ccccc1	-1	-1	/	11µM*	?	3%
COc1ccc(-n2c(-c3cc(-c4ccccc4)sc3N)n[nH]c2=S)cc1	5	3	?	2.5µM*	?	-7%
COC(=O)C[C@@H]1C[C@@H]2c3cc(NS(=O)(=O)c4ccc(F)cc4)ccc3O[C@@H]2[C@H](CO)O1	6	7	/	/	/	/
Cc1[nH]n(C(N)=S)c(=O)c1N=Nc1ccc2ccccc2c1	0	-12	?	1µM*	4µM*	?
O=c1cc(/N=C/c2coc3cc(Br)ccc3c2=O)[nH]c(=S)[nH]1	-14	-15	-5%	30%	2%	/
CCOc1ccc(-c2ccc(/C=C3/C(=N)N4C=CSC4=NC3=O)o2)c([N+](=O)[O-])c1	-3	-9	-8%	2.5µM*	3.5µM*	2%
COc1ccc(-c2csc3nc(C)nc(N4CCCCC4)c23)cc1OC	0	14	-5%	10µM*	10%	5%
CC1CCCC(NC(=O)COC(=O)COc2cccc(F)c2)C1C (configuration not stated)	5	6	/	/	/	/
CC(=O)N1CCC(C(=O)N2c3ccccc3N=C(c3ccc(C(F)(F)F)cc3)C2C(=O)NC(C)(C)C)CC1 (configuration not stated)	8	-1	/	/	/	/
Cc1cccn2cc(COc3ccc(-c4ccccc4)cc3)nc12	-1	-2	-8%	13µM*	?	-5%
CC1CCCCC1NC(=O)CCNS(=O)(=O)c1ccc(Cl)cc1 (configuration not stated)	3	2	/	10%	4%	-2%
O=C(Nc1ccc(N2CCCC2)cc1)c1cc2ccccc2o1	/	-5	/	/	/	6%
CN(C)C(CNC(=O)c1cccc(S(=O)(=O)NCc2ccccc2)c1)c1ccco1 (configuration not stated)	11	-6	/	/	/	/
O=S(=O)(c1cccc2cccnc12)N1CCCCC1	-2	-6	/	2%	1%	-4%
Oc1ccc(C[C@@H]2CNC(=S)N2CCc2cc(C(F)(F)F)cc(C(F)(F)F)c2)cc1	4	-2	8%	?	?	4%
COc1cc(NC(=S)NCCCN2CCOCC2)c(OC)cc1Cl	7	-2	16%	-23%	5%	1%
